Marburg entry inh: blocks Marburg virus binding to or entry into cells | Marburg virus pseudotyped entry inhibition, cell reporter | Potency, µM (highest dose often 37.8 µM), inactives show top-dose activity change, negative = inhibition, usual class: inhibitors | actives 1.8% (n = 300,000); calls by dose curve; tested in HEK293 cells; further: potency means the concentration at half of the fitted maximal effect
HCMV antiviral: inhibitors of human cytomegalovirus; actives 4.5% (n = 410,000); activity change, negative = inhibition, % at 57.5 µM; HFF cells, HCMV-luciferase reporter, 72 h; stronger effect = lower value; in the data active means activity change below about -60%; inconclusive means no clear call, values can overlap the other calls; inactive means above about -39%
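HFF cells seeded 16 h at 37C, treated with compounds, infected with luciferase-reporter HCMV at MOI 1 PFU/cell; luciferase read at 72 h post infection, normalized to buffer-only and Salinomycin controls.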
Lassa entry inh: inhibitors of Lassa virus binding or cell entry | Lassa virus pseudotype entry inhibition, cell reporter | Potency, µM (series often up to 37.9 µM), without a hit: at the highest dose activity change, negative = inhibition, usual class: inhibitors | actives 1.2% (n = 300,000) | AID 540256; calls by dose curve; tested in HEK293 cells; further: potency means the concentration at half of the fitted maximal effect; nearly all actives have a fitted effect of over 50% in size
HCV inhibitor: HCV inhibition. actives 3.4% (n = 340,000). Potency, µM (titrated, usually from 41.8 µM), without a hit: top-dose activity change, negative = inhibition, hits mostly inhibitors. Huh7.5.1 HCVcc-Cre infection, luciferase reporter, 44 h; active means well fitted inhibition curve with a large enough effect; inconclusive means small, poorly fitted or top-dose-only effect, or another doubt; inactive means no such curve, though single readings can be large or run the other way; further: potency means the concentration at half of the fitted maximal effect
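A cell-based infection assay in which seeded cells (1,000 per well) receive test compound after 4 h, are inoculated with HCVcc-Cre at approximately 0.5 moi, and are incubated 44 h before luminescence detection.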
FMDV antiviral: blocks foot and mouth disease virus. FMDV antiviral cell-based qHTS. Potency, µM (highest dose often 57.9 µM), for the others: at the highest dose activity change, negative = inhibition, most hits filed as inhibitors. actives 1.2% (n = 410,000). AID 1159524; calls by dose curve; tested in HEK293T cells; further: read-out not given here; potency means the concentration at half of the fitted maximal effect; nearly all actives have a fitted effect of over 45% in size
* marks the source's active call; other numbers are inactive results; u = inconclusive; x = not tested or not shown; + = active, no number; ! = repeats disagree; [ ] = remark or other dose. A selection: hits, their analogues and other compounds. The true share with any hit is near 7.9%. On the % scale 0 is the no-effect control and ±100 the full control effect.

SMILES	Marburg entry inh	HCMV antiviral	Lassa entry inh	HCV inhibitor	FMDV antiviral
CN(C)S(=O)(=O)N1CCC(Oc2ccc(C(=O)NC3Cc4ccccc4C3)cc2)CC1	x	-81*	x	3.5µM*	u
CCN(CC)CCNC(=O)C(=O)NCC(c1cccnc1)N1CCN(c2ccccc2)CC1 (centres undefined)	x	7	2%[46.1 µM]	x	-16%
CCN1CCN(CC(=O)c2c(C)n(Cc3ccccc3)c3ccc(OC)cc23)CC1	u	16	-3%	u	-11%
CCOc1ccccc1NC(=O)Cn1c(=O)n(-c2ccc(C)c(C)c2)c(=O)c2oc3ccccc3c21	x	-22	u	x	-11%
COc1cccc(-c2nc3cc4c(cc3cc2CN(C(=O)c2cccs2)C2CC2)CCC4)c1OC	x	x	x	x	32µM*
CCC(C)Nc1nc(N)c([N+](=O)[O-])c(NCc2ccccc2)n1 (centres undefined)	x	-26	x	11µM*	u
Cc1ccc(CNc2nc(C)c(-c3ccn(CCN4CCOCC4)n3)s2)o1	x	x	x	x	-12%
CCCN(CCC)C(=O)Cn1c(SCc2cccc(C(F)(F)F)c2)nc2cccnc21	x	-25	-1%[46.1 µM]	x	-24%
Cc1cccc(CN2CCCC(C(=O)c3cccc(OC(C)C)c3)C2)n1 (centres undefined)	x	u	x	u	-17%
COc1ccc(C(=O)Oc2c(CN3CCOCC3)cc(Cl)c3cccnc23)cc1OC	0%	-22	x	17%	-6%
CC(C(=O)Nc1ccc(O)cc1)c1cccc(C(=O)c2ccccc2)c1 (centres undefined)	u	-63*	u	13µM*	u
CC(Oc1ccc2c(-c3ccccc3)cc(=O)oc2c1)C(=O)NCC(O)c1ccccc1 (centres undefined)	x	10	x	8.9µM*	-24%
CCOC(=O)c1ccc(NC(=S)N(CCCN2CCN(CC)CC2)Cc2cccs2)cc1	10µM*	1	10µM*	u	46%
COc1ccccc1N1CCN(C(=O)c2cc(C(C)(C)C)oc2C)CC1	10µM*	u	-29%[46.1 µM]	-12%	-16%
CCOC(=O)C1=C(C)C(c2cccc(Oc3ccccc3)c2)NC(=S)N1 (centres undefined)	u	u	8.9µM*	u	28µM*
C=CCc1ccccc1OCC(O)CN(C(C)C)C(C)C (centres undefined)	6.3µM*	10	u	-12%	-15%
COc1cc(NC(=O)c2nn(C)c3c2COc2ccccc2-3)cc(OC)c1OC	7%[46.1 µM]	-3	1%[46.1 µM]	x	-14%
Cc1cccc(Cc2nnc(CCC(=O)N(C)C3CCOC3)o2)c1 (centres undefined)	u	-70*	2%[46.1 µM]	7%	17%
O=c1c(S(=O)(=O)c2ccccc2)cn(Cc2ccc(F)cc2)c2cc(N3CCOCC3)c(F)cc12	x	-10	13%[46.1 µM]	x	46%
O=S(=O)(c1cccc(F)c1)N1CCC(Oc2ccc(-n3cnnn3)cc2)CC1	-14%[46.1 µM]	-96*	1%[46.1 µM]	x	u
CC(=O)OCOC(=O)CN(CC(=O)OCOC(C)=O)c1ccccc1OCCOc1ccccc1N(CC(=O)OCOC(C)=O)CC(=O)OCOC(C)=O	x	x	x	x	-11%[39.8 µM]
CCN(CC)S(=O)(=O)c1ccc(C(=O)NCCSc2c(-c3ccc(F)cc3)[nH]c3ccccc23)cc1	u	-30	-29%[46.1 µM]	x	0%
CN(Cc1ccccc1)CC(O)COc1ccc(CNCc2cccnc2)cc1 (centres undefined)	x	-35	x	u	u
COc1cc2c(C(=O)N3CCN(C)CC3)c(C)n(C)c2cc1Br	-8%	3	-6%	-16%	0%
Cc1ccc(C)c(NC(=O)CSc2nc3nc(-c4cccs4)cc(C(F)(F)F)c3c(=O)[nH]2)c1	5%	-12	x	u	u
SMILES	Marburg entry inh	HCMV antiviral	Lassa entry inh	HCV inhibitor	FMDV antiviral
NC(=O)c1ccsc1NC(=O)COC(=O)Cc1c[nH]c2ccccc12	-13%	-1	u	u	20µM*
CCN1C(C(=O)c2ccccc2)=C(OC(=O)C(C)C)c2ccccc2S1(=O)=O	u	-33	u	x	-20%
COc1cccc(CNC(=O)c2ccc(-n3c(C)cc4c3CCC(C)C4)cc2)c1 (centres undefined)	x	-83*	u	x	-22%
Cc1ccccc1Nc1c(-c2ccncc2)nc2ccc(Cl)cn12	u	-61*!	19%[46.1 µM]	14%	u
COc1ccc(-c2csc(C(O)c3ccc(F)cc3)n2)cc1 (centres undefined)	x	8	x	x	40%
Nc1c(C(=O)Nc2ccc(Cl)c(C(F)(F)F)c2)sc2nc3c(cc12)N1CCC3CC1	u	-93*	u	x	u
Cc1ccc(NS(=O)(=O)c2ccc3c(c2)N(C)C(=O)CC(=O)N3C)cc1Cl	1%[46.1 µM]	-9	-14%[46.1 µM]	x	58%
COC(=O)c1cc(Cl)ccc1NC(=O)CSc1ncc(S(=O)(=O)c2ccc(Br)cc2)c(=O)[nH]1	u	-35	4%[46.1 µM]	x	-8%
COc1cc([C@@H]2c3cc4c(cc3[C@@H](O[C@@H]3O[C@@H]5CO[C@@H](C)O[C@H]5[C@H](O)[C@H]3O)[C@H]3COC(=O)[C@H]23)OCO4)cc(OC)c1O	x	-99*	x	u	0%
CC1CCCN(C(=O)c2ccc3c(=O)n(C4CCCC4)c(=S)[nH]c3c2)C1 (centres undefined)	-20%[46.1 µM]	-62*	u	10µM*	u
c1cncc(-c2nc(N3CCCCCC3)c3ccccc3n2)c1	u	-31	u	u	u
COC(=O)NC(c1ccc(Cl)cc1)C(C(C)=O)C(=O)OC (centres undefined)	13%[14.2 µM]	x	x	x	x
CCCC1=C(C(=O)OCC)C(/C=C/c2ccccc2)n2ncnc2N1 (centres undefined)	9.2µM*	70	-19%	u	-27%
COC(=O)c1cc(NC(=O)c2cc(-c3ccc(C(F)(F)F)cc3)oc2C(F)(F)F)ccc1N1CCOCC1	11µM*	-94*	u	3.5µM*	u
CC1CN(S(=O)(=O)c2cc(C(=O)NCCCN3CCCC3=O)ccc2Cl)CC(C)O1 (centres undefined)	2.2µM*	-8	2%	-2%	u
C=C1C(C)(C)[C@@H]2CC[C@]1(C(=O)Nc1nccs1)C2	-9%	x	x	x	x
C=CCn1c(=S)[nH]c2ccc(Br)cc2c1=O	18%	-61*	2%	11%	-20%
CN1CCN(CCCN2c3ccccc3Sc3ccc(C(F)(F)F)cc32)CC1	6.5µM*	-79*!	13µM*	14µM*!	u
O=c1cc(N2CCN(c3cccc(Cl)c3)CC2)[nH]c(=O)n1C1CCCCC1	6%	-93*	0%	-32%	-9%
O=Cc1ccc(-c2ccc([N+](=O)[O-])cc2Cl)o1	2%[46.1 µM]	-66*	2%	1%	-15%
Cc1nccc2c1[nH]c1ccc(Br)cc12	x	-2	x	4µM*	-20%
Oc1cccc2ccc(Nc3ccccn3)nc12	u	-103*	23µM*	1.1µM*	0%
O=C(c1ccccc1CCc1ccccc1)N1CCOCC1	17%	-104*	24%	-10%	-4%
COc1cccc(/C=C/c2ccc3cccc(O)c3n2)c1OC	x	2	x	10µM*	2%

Compound activity from PubChem BioAssay.
